Assay results as given in PubChem BioAssay (NCI).
The panel holds about 83,000 compounds, 20% with a hit somewhere; the sample as a whole holds those more often.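 Compound tested at a single concentration for 48 hours in 96-well plates; a percent growth value below 10 was scored as active.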 The source made the active and inactive calls.

What was measured:
Test in all cases: NCI-60 one-dose screen, 48 h (100 = growth as untreated, 0 = no growth, -100 = all killed)
Settings in all cases: 10 µM unless noted
MDA-MB-435 melanoma = system: MDA-MB-435 melanoma
SW-620 colon = system: SW-620 colon
MCF7 breast = system: MCF7 breast
HCT-116 colon = system: HCT-116 colon
HCC-2998 colon = system: HCC-2998 colon
KM12 colon = system: KM12 colon

| Compound | growth (MDA-MB-435 melanoma) | growth (SW-620 colon) | growth (MCF7 breast) | growth (HCT-116 colon) | growth (HCC-2998 colon) | growth (KM12 colon) |
| --- | --- | --- | --- | --- | --- | --- |
| CCOC(=O)C(Cc1ccccc1)(C(=O)OCC)C(Br)C(=O)c1ccccc1 (centres undefined) | 77.3% (inactive) | 39.8% (inactive) | 56.9% (inactive) | 53.3% (inactive) | 100% (inactive) | 97.9% (inactive) |
| CSc1nnc(C2=CC(=O)c3ccccc3C2=O)n1-c1ccccc1 | 96.7% (inactive) | 92.1% (inactive) | 94.5% (inactive) | 73.8% (inactive) | 85% (inactive) | 61.5% (inactive) |
| O=C1CC(C(F)(F)F)=NN1C(=O)c1nn(-c2ccc(Cl)cc2)cc1O | 95.3% (inactive) | 97.1% (inactive) | 102% (inactive) | 74.1% (inactive) | 89.7% (inactive) | 79.9% (inactive) |
| C[n+]1c2ccccc2c(NC2CCNCC2)c2[nH]c3ccccc3c21 | 30.9% (inactive) | 16.1% (inactive) | 1.07% (active) | 4.09% (active) | -7.7% (active) | -11.4% (active) |
| O=C(O)c1ccc(NC(=O)c2ccc(Nc3ccnc(C(F)(F)F)c3)cc2)cc1 | 104% (inactive) | 105% (inactive) | 100% (inactive) | 104% (inactive) | 103% (inactive) | 93.2% (inactive) |
| CCOc1ccccc1C(=O)OCC(=O)Nc1cccc(S(=O)(=O)N(C)C)c1 | 96.2% (inactive) | 97% (inactive) | 102% (inactive) | 96.1% (inactive) | 98.9% (inactive) | 104% (inactive) |
| CCN(CC)CCOc1ccccc1-n1c(C)ccc1-c1ccccc1 |  | 36.7% (inactive) | 98.3% (inactive) |  | 24.2% (inactive) | 50.6% (inactive) |
| COc1ccc(/C(=C2\O[C@@H]([C@H](O)CO)[C@H]3OC(C)(C)O[C@@H]23)c2cc(OC)c(OC)c(OC)c2)cc1O | -23.9% (active) |  | 95.7% (inactive) | 89.3% (inactive) |  | 9.46% (active) |
| COC1CC2CCC(C)C(O)(O2)C(=O)C(=O)N2CCCCC2C(=O)OC(C(C)CC2CCC(O)C(OC)C2)CC(=O)C(C)C=C(C)C(O)C(OC)C(=O)C(C)CC(C)/C=C/C=C/C=C1C (centres undefined) | 43.6% (inactive) | 64.5% (inactive) |  | 49.5% (inactive) |  | 69.8% (inactive) |
| C=C(C)[C@H]1CC/C(C)=C/CC[C@]2(C)O[C@H]2CC/C(C=O)=C\C1O (some centres undefined) | 120% (inactive) | 108% (inactive) | 97.2% (inactive) | 105% (inactive) | 111% (inactive) | 114% (inactive) |
| CCOC(Cc1c(N)[nH]c(=S)[nH]c1=O)OCC |  | 105% (inactive) | 96.8% (inactive) | 103% (inactive) | 113% (inactive) | 112% (inactive) |
| CCOC(=O)C(C(C)=O)c1nc2sc3cc(Cl)ccc3n2c(=N)c1C#N (centres undefined) | 104% (inactive) |  | 58.8% (inactive) | 103% (inactive) | 131% (inactive) | 44.1% (inactive) |
| CSc1nc2c(c(=O)[nH]1)C(c1ccc(Cl)cc1)C1=C(N2)/C(=C/c2ccc(Cl)cc2)CNC1 (centres undefined) | 34.5% (inactive) | -9.84% (active) | 13% (inactive) | -69.5% (active) | 17.3% (inactive) | -24% (active) |
| C[n+]1c2ccccc2c(Nc2ccc(N3CCCCC3)cc2)c2[nH]c3ccccc3c21 | -96.4% (active) | -90.8% (active) | -74.6% (active) | -98.7% (active) | -96.1% (active) | -96.5% (active) |
| Cc1nc2c(O)cccc2cc1CO | 109% (inactive) | 108% (inactive) | 96.8% (inactive) | 107% (inactive) | 103% (inactive) | 113% (inactive) |
| N#Cc1c(N2CCOCC2)nc2sc3cc(Cl)ccc3n2c1=N | 114% (inactive) | 98.3% (inactive) | 74.7% (inactive) | 103% (inactive) | 122% (inactive) | 82.3% (inactive) |
| O=C(Nc1ccc(Cl)cc1)c1cc2c(cc1O)[nH]c1ccccc12 |  |  | 8.67% (active) | 14.1% (inactive) | -21.5% (active) | 37.5% (inactive) |
| C=C(C)[C@H]1CC/C(C)=C/CC[C@]2(C)O[C@H]2CC/C(COC(C)=O)=C\C1=O | 95.2% (inactive) | 109% (inactive) | 110% (inactive) | 95% (inactive) | 103% (inactive) | 143% (inactive) |
| Oc1ccccc1C=Nc1ccccc1N=Cc1ccccc1O.[Cu+2] | 56% (inactive) | 83.4% (inactive) | 27.6% (inactive) | 57.9% (inactive) | 74.2% (inactive) | 44.6% (inactive) |
| C[C@]12C[C@H](O)[C@H]3[C@@H](CCC4=CC(=O)CC[C@@]43C)[C@@H]1CC[C@@H]2C(=O)CO | 103% (inactive) | 99.1% (inactive) | 101% (inactive) | 106% (inactive) |  | 99.9% (inactive) |
| Cc1c(C(N)=O)sc2ncn(CC(=O)Nc3ccc(Cl)cc3)c(=O)c12 |  | 106% (inactive) | 108% (inactive) | 105% (inactive) | 118% (inactive) | 117% (inactive) |
| O=c1[nH]c(=O)n(C2CC(O)C(CO)O2)cc1C(F)(F)F (centres undefined) | 47.8% (inactive) | 52.7% (inactive) | 23.6% (inactive) | 39.4% (inactive) |  | 51.8% (inactive) |

| Compound | growth (MDA-MB-435 melanoma) | growth (SW-620 colon) | growth (MCF7 breast) | growth (HCT-116 colon) | growth (HCC-2998 colon) | growth (KM12 colon) |
| --- | --- | --- | --- | --- | --- | --- |
| CN1C(=O)C(=Cc2cn(Cc3ccccc3)c3ccc(Br)cc23)C(=O)N(C)C1=O | 102% (inactive) | 108% (inactive) | 87% (inactive) | 101% (inactive) | 107% (inactive) | 102% (inactive) |
| CCN(CC)CCOc1ccc(C2=C(c3ccccc3)CCc3cc(OC)ccc32)cc1 | -33.9% (active) | -59% (active) | -9.06% (active) | 5.52% (active) |  | -18.4% (active) |
| COc1ccc(/C=C/C(=O)Nc2cccnc2Nc2ccc(F)cc2)cc1 | 94.4% (inactive) | 106% (inactive) | 88.3% (inactive) | 91.3% (inactive) |  | 107% (inactive) |
| COc1cc(C2NC(c3ccc(Cl)cc3)C(C)C(=NC(=O)c3cnccn3)C2C)cc(OC)c1OC (centres undefined) |  | 114% (inactive) | 93.1% (inactive) | 78.9% (inactive) | 129% (inactive) | 90.7% (inactive) |
| COc1cc(C(=O)/C=C/c2cccnc2Nc2ccccc2)cc(OC)c1OC | -23.3% (active) |  | -73% (active) | -94.9% (active) | -76.7% (active) | -88.2% (active) |
| CN1CCCC1c1cccnc1 (centres undefined) | 119% (inactive) | 108% (inactive) | 97.1% (inactive) | 104% (inactive) |  | 104% (inactive) |
| COc1ccc(C2=NN(C(=O)c3cc(OC)c(OC)c(OC)c3)C(c3ccc(C#N)cc3)C2)cc1OC (centres undefined) | -40.4% (active) | 16.1% (inactive) | 27% (inactive) | 13.6% (inactive) |  | 15.1% (inactive) |
| COC(=O)[C@]12CC[C@@H](C)[C@H](C)[C@@H]1C1=CC[C@@H]3[C@@]4(C)C[C@@H](OC(=O)c5ccco5)[C@H](O)[C@@](C)(CO)[C@@H]4[C@H](O)C[C@@]3(C)[C@]1(C)CC2 |  | -81.4% (active) | -73.7% (active) | -63.3% (active) | -89.1% (active) | -85.8% (active) |
| COc1ccc(-n2nc3c(c2-c2ccc(OC)c(OC)c2)-c2oncc2CC3)cc1 | 78.6% (inactive) |  | 80.8% (inactive) | 87.9% (inactive) | 104% (inactive) | 77.7% (inactive) |
| CCN(CC)CCCNCCCNc1cc(OC)cc2cccnc12 | 103% (inactive) |  | -46.8% (active) | 86.5% (inactive) | 83.7% (inactive) | 78.8% (inactive) |
| COc1ccc2c(c1)nc(N)c1c3cc(C)c(C)cc3cn21 | -18% (active) | 41.9% (inactive) | 16.3% (inactive) | 49.6% (inactive) | 85.9% (inactive) | 46.8% (inactive) |
| CC(=O)NCCSC(=O)C(=O)SCCNC(C)=O | 106% (inactive) | 116% (inactive) | 125% (inactive) | 110% (inactive) |  | 107% (inactive) |
| COc1ccc(/C=N/NC(=O)c2ccc(S(C)(=O)=O)cc2)cc1OC | 109% (inactive) | 99.8% (inactive) | 92.4% (inactive) | 89% (inactive) | 98.5% (inactive) | 95.8% (inactive) |
| CC(=O)Nc1ccc2c(c1)Cc1c(F)c(F)c(F)c(F)c1-2 | 101% (inactive) | 103% (inactive) | 86.7% (inactive) | 86.3% (inactive) |  | 92.8% (inactive) |
| O=C1/C(=N/O)CCc2ccccc21 | 95.6% (inactive) | 95% (inactive) | 96.3% (inactive) | 83.6% (inactive) | 103% (inactive) | 89.3% (inactive) |
| CCC(CCC(C)C1CCC2C3CC=C4CC(O)CCC4(C)C3CCC12C)C(C)C (centres undefined) (tested in a mixture with another compound) | 85% (inactive) | 104% (inactive) | 95.8% (inactive) | 79% (inactive) | -53.1% (active) | 91.4% (inactive) |
| COc1cc([C@@H]2c3cc4c(cc3C(O[C@@H]3O[C@@H]5CO[C@@H](c6cccs6)OC5[C@H](O)[C@H]3O)C3COC(=O)[C@@H]32)OCO4)cc(OC)c1O (some centres undefined) |  | -8.91% (active) |  | -56.7% (active) | -76.4% (active) | -45.9% (active) |
| Nc1cc(Cl)c(S(N)(=O)=O)cc1S(N)(=O)=O |  | 107% (inactive) | 96.2% (inactive) | 121% (inactive) |  | 105% (inactive) |
| O=C(O)c1ccccc1C(=O)OC1CCCC2CCCC21 (centres undefined) | 118% (inactive) | 111% (inactive) | 94.6% (inactive) | 112% (inactive) | 98.5% (inactive) | 106% (inactive) |
| O=C(O)C(=O)O | 96.4% (inactive) | 112% (inactive) | 98.4% (inactive) | 101% (inactive) |  | 102% (inactive) |
| Cc1nn(-c2ccc(Cl)cc2)c2nc3c(nc12)C(=O)c1ccccc1-3 | 67.5% (inactive) | 83.4% (inactive) | 49.1% (inactive) | 39.9% (inactive) | 52.5% (inactive) | 78.8% (inactive) |
| Cc1nc(N)[nH]c(=O)c1C | 106% (inactive) |  | 95% (inactive) | 101% (inactive) | 81.1% (inactive) | 122% (inactive) |
